Screening results as filed in PubChem.
BRCA1 expr act – activators of BRCA1 expression. MCF7-BRCA1-FFLuc reporter, luminescence, 48 h; response scale: scaled: vehicle 0%, 10 µM genistein 100%. Potency, µM (titrated, usually from 46.1 µM), without a hit: at the top dose activation, usual class: activators. 380,000 tested, 1.1% active. AID 624202; further: potency means the concentration at half of the fitted maximal effect; nearly all actives have a fitted effect of over 80% in size
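Luminescence from a BRCA1-driven firefly luciferase in MCF7 cells was the read-out, taken 15 min after substrate addition following 48 h compound exposure at 37 °C. Data were normalized to a 10 microM genistein control and DMSO vehicle.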
p53 reactivator – restores transcriptional activity of mutant p53 | H1299 p53-A138V BP100-luciferase reporter, luminescence, 24 h | Potency, µM (titrated, usually from 92.2 µM), for inactives: at the highest dose activity change, positive = activation, hits mostly activators | 320,000 tested, 0.063% active | AID 504706; further: potency means the concentration at half of the fitted maximal effect; % of control where 0% means no effect; nearly all actives have a fitted effect of over 45% in size
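H1299 (p53-null), stable ts p53-A138V + BP100-Luc; 1000 cells/well, Opti-MEM/10% FBS; cpd 4 pt, 1:5; 24 h, 37 deg C, 5% CO2; detection reagent 10 min RT; luminescence.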
Giardia kill – kills Giardia lamblia | Giardia lamblia trophozoite viability | activity change, % at 7.66 µM, hits read low | 340,000 tested, 0.15% active | AID 540267; in the data active means activity change below about -80%; inconclusive means between about -30% and that limit;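 further: parasites exposed to compound for two days anaerobically before the ATP read; on the % scale 0 is the no-effect control and ±100 the full control effect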
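Luminescence from cellular ATP indicates surviving trophozoites (100 cells/well) following 48 hrs anaerobic compound treatment at 37 deg C; signal develops 15-30 min at room temperature.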
ELG1 repair inh – blocks ELG1-dependent DNA repair in HEK293T cells | HEK293T ELG1-luciferase reporter, luminescence, 16 h; DNA damage induced by 5-fluorouridine | Potency, µM (series often up to 46.1 µM), for inactives: at the top dose activity change, negative = inhibition, most hits filed as inhibitors | AID 504467 | 330,000 tested, 2.3% active; further: potency means the concentration at half of the fitted maximal effect; on the % scale 0 is the no-effect control and ±100 the full control effect; nearly all actives have a fitted effect of over 55% in size
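Overnight (16 hr) co-exposure of 2,000 cells/well to 5-fluorouridine and compound at 37 °C preceded detection. Luciferase was quantified via ONE-Glo luminescence; loss of signal denotes inhibition.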
RORgamma inh – inhibitors of mouse ROR gamma transcriptional activity. P51450. Drosophila S2 Gal4-RORgamma UAS-luciferase reporter, 20 h. Potency, µM (top dose mostly 53.6 µM), without a hit: at the top dose activity change, negative = inhibition, usual class: inhibitors. 310,000 tested, 5.4% active. AID 2551; further: potency means the concentration at half of the fitted maximal effect; on the % scale 0 is the no-effect control and ±100 the full control effect; nearly all actives have a fitted effect of over 60% in size
Target sequence (P51450 whole entry, looked up, the tested form may be a part): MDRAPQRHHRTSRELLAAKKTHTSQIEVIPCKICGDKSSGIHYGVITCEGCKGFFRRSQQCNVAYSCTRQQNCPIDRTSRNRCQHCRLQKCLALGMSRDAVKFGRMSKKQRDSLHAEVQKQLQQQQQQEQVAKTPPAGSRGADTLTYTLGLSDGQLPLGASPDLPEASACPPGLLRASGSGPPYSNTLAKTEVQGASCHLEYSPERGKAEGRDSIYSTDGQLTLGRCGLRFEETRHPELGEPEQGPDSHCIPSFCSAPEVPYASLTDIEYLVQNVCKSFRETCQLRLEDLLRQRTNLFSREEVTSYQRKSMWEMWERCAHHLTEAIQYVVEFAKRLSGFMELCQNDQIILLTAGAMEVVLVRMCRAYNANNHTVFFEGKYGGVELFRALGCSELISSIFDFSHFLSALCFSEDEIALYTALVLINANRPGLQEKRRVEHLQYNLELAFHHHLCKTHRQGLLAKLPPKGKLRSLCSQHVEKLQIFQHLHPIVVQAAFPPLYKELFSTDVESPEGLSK
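Compounds are pin-transferred onto Drosophila Schneider cells expressing a copper-inducible Gal4–ROR gamma transactivation domain fusion. After 1 hr, copper sulfate is added to 700 uM final; luciferase is read 20 hr later.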
Gal4-VP16 FLuc – inhibits Gal4-VP16 luciferase reporter, ROR gamma counter-screen. Drosophila S2 Gal4-VP16 UAS-luciferase, luminescence, 20 h. Potency, µM (titrated, usually from 53.6 µM), for the others: top-dose activity, negative = inhibition, actives largely listed as inhibitors. 310,000 tested, 3.5% active. AID 2546;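 further: Gal4-VP16 expression switched on by copper sulfate through the metallothionein promoter; potency means the concentration at half of the fitted maximal effect; on the % scale 0 is the no-effect control and ±100 the full control effect; nearly all actives have a fitted effect of over 50% in size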
The depositor's hits bear a star; ? = inconclusive; · = not tested or not shown; [ ] = dose if it differs, or a comment. Most compounds without a hit are left out; they make up all but 7.6% or so of the library. Unless noted, the call rests on the fitted dose curve; in most records, active means well fitted curve in the direction sought with a large enough effect; inconclusive means small, poorly fitted or top-dose-only effect, or another doubt; inactive means no such curve, though single readings can be large; an effect the other way counts as inactive or inconclusive.

SMILES	BRCA1 expr act	p53 reactivator	Giardia kill	ELG1 repair inh	RORgamma inh	Gal4-VP16 FLuc
Cc1nc2ccccc2nc1SCC(=O)N1CCC(C)CC1	-26.9%	-1.9%	-7.1	-12.5%	?	?
O=C(NN=C1c2ccccc2-c2ccccc21)c1cccc(Br)c1	-57.6%	-2.4%	15.4	?	1.78µM*	3.16µM*
Cc1occc1-c1n[nH]c(=S)n1CC(C)C	1.5%	10.5%	4.5	-2.9%	7.5%	2.6%
C=CCNc1ncnc2c1cnn2-c1cccc(C)c1	2.24µM*	12.7%	-3.6	?	30.0%	?
COc1cc(-c2cc(C(=O)Nc3ccc(N4CCOCC4)cc3)c3ccccc3n2)cc(OC)c1OC	-20.2%	-4.0%	14.9	8.2µM*	-18.6%	-6.3%
O=C(N/N=C/c1ccc(O)c(O)c1)c1cccc(S(=O)(=O)N2CCCCC2)c1	-16.4%	-1.3%	-15.8	6.6%	-5.1%	-5.1%
COc1cccc(NC(=O)c2oc3ccccc3c2NC(C)=O)c1	3.55µM*	25.2%	-13.5	?	2.2%	2.7%
NC(=O)CC(NC(=O)c1ccccc1)c1ccc(N2CCC(N3CCCC3)CC2)c([N+](=O)[O-])c1 (centres undefined)	0.5%	8.6%	14.8	-1.5%	-6.2%	1.3%
CCSc1nncn1/N=C/c1ccc(OC)c(OC)c1	22.1%	?	-3.9	?	11.4%	26.8%
Oc1ccccc1N1CCN(c2ncnc3scc(-c4ccc(F)cc4)c23)CC1	-91.7%	8.5%	-26.2	9.2µM*	-25.8%	-19.2%
CCCCn1c(/C=N/Nc2nc3ccccc3[nH]2)nc2ccccc21	-52.5%	?	1.4	-18.8%	1.78µM*	1.58µM*
CN(C)S(=O)(=O)c1ccc(NC(=O)CCNC(=O)c2ccc([N+](=O)[O-])cc2)cc1	-12.7%	-1.3%	3.7	-19.9%	8.6%	11.7%
CC1CC(=S)Nc2ccccc2N1C(=O)Nc1ccccc1 (centres undefined)	-4.3%	-2.5%	-11.6	14.4%	10µM*	?
COc1ccc(Cl)cc1NC(=O)CN(C)C(=O)C1CCN(C(=O)Nc2ccccc2)CC1	-0.7%	-2.6%	8.8	-3.3%	·	·
CC1(CCc2ccccc2)NC(=O)N(CC(=O)O)C1=O (centres undefined)	-0.5%	2.8%	7.7	6.5%	2.8%	11.5%
Cc1ccc2nc(NC(=O)COC(=O)CSc3nc(C)cc(C)n3)sc2c1	10µM*	?	-0.8	?	?	-65.2%
CCOC(=O)c1c(C)nc2sc3c(=O)n(-c4ccc(C(C)=O)cc4)cnc3c2c1-c1ccc(Cl)cc1	-52.9%	-2.5%	-3.6	20.6µM*	-24.2%	-1.3%
COC(CNC(=O)c1ccc(N2CCc3ccccc32)c([N+](=O)[O-])c1)OC	-19.8%	-3.3%	-5.9	?	?	17.8µM*
S=C(Nc1ccc(Cl)cc1)NC1CC2CCC(C1)N2Cc1ccccc1 (centres undefined)	-34.8%	10.9%	2.0	-9.5%	3.98µM*	?
Fc1cc(Br)ccc1NC(=S)NCCc1ccccc1	105.7%	10.7%	6.3	?	7.94µM*	?
COc1cc(C2Nc3ccc4ncccc4c3C3=C2C(=O)CC(C)(C)C3)cc(OC)c1O (centres undefined)	-33.7%	-6.1%	4.3	?	-22.7%	-9.1%
CCOC(=O)c1sc(NC(=O)CSc2n[nH]c(-c3ccc(Cl)cc3Cl)n2)c(C#N)c1C	-5.5%	-5.0%	-7.7	?	11.2µM*	?
C/C(=N\NC(=O)CN(c1ccccc1)S(C)(=O)=O)c1ccccc1O	-49.1%	1.5%	-15.4	16.4µM*	0.708µM*	3.55µM*
COc1ccc(Nc2nc(N)nc(COc3ccc(OC)cc3)n2)cc1	10.8%	5.0%	3.1	?	9.9%	0.7%
CCn1cc(C(=O)O)c(=O)c2cc(F)c(N3CCN(C(=S)NC(=O)c4ccc(Br)cc4)CC3)cc21	3.1%	-2.5%	1.0	5.3%	0.631µM*	-2.8%
Cc1ccc(C(=O)CN2C(=O)C(C)Oc3ccccc32)cc1 (centres undefined)	11.2µM*	?	17.3	?	13.8%	-2.9%
